Cdc42 wt GTP: modulators (inhibitors or activators) of GTP binding to human Cdc42 wildtype. GST-Cdc42 beads, Bodipy-GTP binding, flow cytometry; actives lie on both sides. 190,000 compounds, 0.2% hits. percent activity (GTP binding), % at 10 µM. AID 761. P60953;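 active means percent activity GTP binding at least 20 points away from the 100% baseline, either down as inhibitor or up as activator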;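 further: median bead fluorescence of bound Bodipy-FL-GTP at 100 nM; below 100% means less GTP binding so inhibitor and above means activator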
Target sequence (P60953 whole entry, looked up): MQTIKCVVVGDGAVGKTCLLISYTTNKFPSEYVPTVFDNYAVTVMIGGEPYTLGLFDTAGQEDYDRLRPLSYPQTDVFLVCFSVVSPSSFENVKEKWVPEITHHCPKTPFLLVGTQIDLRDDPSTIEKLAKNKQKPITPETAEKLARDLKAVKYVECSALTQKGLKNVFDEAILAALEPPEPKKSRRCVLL
Rac1 mut GTP: alters GTP binding to activated mutant human Rac1; GST-Rac1 activated beads, fluorescent GTP binding, flow cytometry; actives lie on both sides; 100% means binding = to untreated wells; P63000; 190,000 compounds, 0.11% hits; percent activity (GTP binding), % at 10 µM;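 active means GTP binding at least 20 percentage points away from the 100% baseline, in either direction, so actives lie on both sides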
Rab2 wt GTP: changes GTP binding to wildtype dog Rab2A, up or down. P61105. GTP binding activity, % at 10 µM. 190,000 compounds, 0.19% hits. GST-Rab2 wt beads, Bodipy-GTP binding, flow cytometry;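 active means GTP binding activity at least 20 points away from 100%, either lowered or raised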
Rab7 wt modul: modulators of GTP binding to dog Rab7 wildtype GTPase | GST-Rab7 beads, fluorescent GTP binding, flow cytometry; actives lie on both sides; untreated = 100%, excess cold GTP = 0% | GTP binding activity (percent of control), % at 10 µM | 190,000 compounds, 0.055% hits | AID 758;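 active means fluorescent GTP binding to Rab7 beads changed by at least 20 points from the 100% baseline, either direction, mostly lower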;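 further: median green fluorescence of bound Bodipy-FL-GTP per Rab7 bead population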
Rac1 wt GTP bind: alters GTP binding to wildtype human Rac1 | GST-Rac1 beads, fluorescent GTP binding, flow cytometry; actives lie on both sides; 0 = cold GTP competed, 100 = untreated | 190,000 compounds, 0.27% hits | GTP binding activity (% of control), % at 10 µM;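 active means GTP binding activity at least 20 points away from the 100% control level, either lower or higher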
HRas wt GTP: changes GTP binding to wildtype human HRas | P01112 | GST-Ras wt beads, Bodipy-FL-GTP binding, flow cytometry; actives lie on both sides | GTP binding activity, % at 10 µM | 190,000 compounds, 0.14% hits | AID 759;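 active means GTP binding activity at least 20% away from the 100% baseline, either lowered as inhibitor or raised as activator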
Target sequence (P01112 whole entry, looked up): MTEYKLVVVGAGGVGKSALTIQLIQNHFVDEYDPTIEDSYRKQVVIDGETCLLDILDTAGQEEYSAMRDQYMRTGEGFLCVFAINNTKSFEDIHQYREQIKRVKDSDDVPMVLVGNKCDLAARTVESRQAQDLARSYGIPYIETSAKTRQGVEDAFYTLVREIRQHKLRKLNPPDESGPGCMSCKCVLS
Numbers stand for hits; n = inactive; [ ] = remark or other dose. The list is not random: actives were taken first. Their share in the collection is about 0.4%.

SMILES	Cdc42 wt GTP	Rac1 mut GTP	Rab2 wt GTP	Rab7 wt modul	Rac1 wt GTP bind	HRas wt GTP
CC(Oc1ccccc1)C(=O)NC1=NCCS1 (stereo unspecified)	n	n	n	n	n	n
Cc1ccc(C(=O)c2ccccc2C(=O)O)cc1C	135[activator]	132[activator]	124[activator]	n	150[activator]	123[activator]
O=C(NCc1ccc2c(c1)OCO2)c1ccc(CSCc2cccc(Cl)c2)o1	79.0	n	n	n	n	n
O=C(NCCc1ccccc1)c1c(F)c(F)c(F)c(F)c1F	n	n	n	n	n	n
CCCOC(=O)c1c(NC(=O)CCC(=O)O)sc2c1CCCCC2	n	n	76	n	n	n
CCn1c(NCc2cccs2)nc2ccccc21	n	n	n	n	n	n
CSc1ccccc1C(=O)C1CCCN(Cc2cnn(-c3ccccc3)c2)C1 (stereo unspecified)	n	n	n	n	n	n
Cc1ccc(C)c(N2CCN(C(=O)c3ccc(CS(=O)(=O)c4ccccc4C)o3)CC2)c1	n	n	n	n	n	n
O=C(CCNS(=O)(=O)c1cccc2nsnc12)N1CCN(c2ccccn2)CC1	122[activator]	n	n	n	138[activator]	n
Cc1cc(C)n(CC(O)Cn2c3ccc(Cl)cc3c3cc(Cl)ccc32)c(=O)n1 (stereo unspecified)	n	n	n	n	n	n
O=C(CCCCCNc1nc(=S)[nH]c2ccccc12)N1CCN(c2ccccn2)CC1	n	n	n	n	n	n
COC(=O)c1ccc(COc2ccccc2/C=N/Nc2cccc(C(=O)O)c2)cc1	124[activator]	128[activator]	128[activator]	126[activator]	141[activator]	121[activator]
S=C(Nc1ccc2nccnc2c1)N1CCOCC1	n	n	n	n	n	n
O=C(C#Cc1cccc([N+](=O)[O-])c1)c1ccccc1	78.0	78.0	n	n	n	n
COc1ccc(OC)c(Nc2nc(-c3sc(N)nc3C)cs2)c1	77	n	n	n	79	79
C#CCOCCOCCOCCNc1nc(N2CCN(C(=O)[C@H]([C@@H](C)CC)n3cc([C@@H](N)CC(C)C)nn3)CC2)nc(N2CCN(C(=O)[C@H](CCCCN)n3cc([C@@H](N)CO)nn3)CC2)n1	n	n	n	n	n	n
Cc1cccc(Cc2c(C)nc3nc(SCC(=O)O)nn3c2C)c1	66	68	74	n	72	78
O=C(N/N=C/c1ccc(-c2ccccc2[N+](=O)[O-])o1)c1cncc(Br)c1	n	n	n	n	72	n
COc1cc(NS(=O)(=O)c2ccc(N)cc2)nc(OC)n1	n	n	n	n	n	n
COc1cc(NS(=O)(=O)c2ccc(Nc3nc(-c4ccccc4)cs3)cc2)nc(OC)n1	71	n	77	n	73	79
O=C(CN1C(=O)S/C(=C/c2ccncc2)C1=O)N1CCOCC1	n	n	n	n	n	n
CCCNC(=O)c1ccc(C2SCC(=O)N2CCc2ccccc2)cc1 (stereo unspecified)	n	n	n	n	n	n
CCOc1cccc(Nc2cc3n(c(=O)n2)CCc2cc(OC)c(OC)cc2-3)c1	n	n	n	n	78	n
COc1ccc(C(=O)N[C@H](C(=O)OCc2cc(=O)oc3cc(C)ccc23)C(C)C)cc1	33	33	31	20	33	37
O=C(O)C1CSC(c2coc3ccccc3c2=O)N1 (stereo unspecified)	n	n	n	n	n	n
SMILES	Cdc42 wt GTP	Rac1 mut GTP	Rab2 wt GTP	Rab7 wt modul	Rac1 wt GTP bind	HRas wt GTP
COc1ccc(C(=O)Nc2cc(Cl)ccc2C(=O)O)cc1	78.0	77.0	n	n	n	n
O=C(COC(=O)/C=C/c1cccs1)Nc1ccccc1Cl	n	n	n	n	n	n
COc1ccccc1N(C)S(=O)(=O)c1ccc(C(=O)Nc2nc(C)cs2)cc1	n	n	n	n	n	n
CSc1nc2ccc(NC(=O)C3CC(=O)N(Cc4ccco4)C3)cc2s1 (stereo unspecified)	75.0	n	n	n	n	n
O=C(CN1C(=O)S/C(=C/c2cccnc2)C1=O)N1CCOCC1	n	n	70	n	n	78
CCOC(=O)c1c(NC(=O)CN2C(=O)NC(C)(c3ccccc3)C2=O)sc(C)c1C (stereo unspecified)	n	n	n	n	n	n
CCN(CC)C(=O)c1sc(NC(=O)C(C)C)c(C#N)c1C	n	n	n	n	n	n
COc1ccccc1-c1cc(SC)c(C#N)c(=O)o1	n	n	n	n	n	n
C#CCNC(=O)C1=C[C@H](c2ccc(C(F)(F)F)cc2)[C@@H](CCCO)[C@H](OCC)O1	n	n	n	n	n	n

Screens: PubChem, NMMLSC
